Assay [1] is described as follows: reduced mouse 2C T cell binding to pMHC/ICAM-1 vesicles – MLPCN validation set, flow cytometry, LFA-1/ICAM-1 modulator project, pilot screen (AID 2523;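 active = response below a set limit, under 55% cells CD8-positive and vesicle-bound, and CD8 cells' 90th-percentile brightness under 279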;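 as to vesicle binding response: mean PE anti-B7-1 fluorescence of CD8+ cells relative to row control; 100% = QL9-loaded vesicles with DMSO vehicle in the same plate row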). Particulars: 2C mouse CD8+ T cells, at 7 µM, stronger effect = lower value; double positive events: measured here: CD8+/vesicle+ event percentage. Background: Flow cytometry measures light scatter and fluorescence of single cells or particles in a stream.

Assay [2] addresses Integrin beta-1 (Homo sapiens) + Integrin alpha-4 (Homo sapiens) (UniProt P13612+P05556). Briefly: alpha4beta1 integrin LIBS antibody binding reduction – U937 cells, HUTS-21 mAb, flow cytometry, validation set, VLA-4 allosteric modulator project, pilot screen (AID 2674;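 active = inhibition above 50%, about 3 SD of the validation set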;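 also: antibody binding induced by the VLA-4 ligand LDV present at three times its Kd; 0% = LDV ligand with antibody and no compound and 100% = antibody without LDV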). The settings on record: HUTS-21 LIBS mAb binding, at 6.7 µM, stronger effect = higher value, binding induced by LDV ligand.

A short description of assay [3]: calorie-restriction mimetic ROS inhibitors, yeast – validation compound set, pilot screen (AID 2706;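 active = superoxide response below 65% of plate, a cut near 3 SD across the whole screen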;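 also: yeast exposed to compound for one week at 30 degrees C before staining; 100% = mean of all compound wells on the same plate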). Particulars: S. cerevisiae aging, superoxide DHE fluorescence; at 10 µM, stronger effect = lower value.
The target in assay [4] is Beta-adrenergic receptor kinase 1 (Homo sapiens) (UniProt P25098). The assay can be described thus: GRK2 binders displacing RNA aptamer, biochemical, validation, human GRK2, bead flow cytometry (AID 488806;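 active = aptamer binding inhibition above 30%, about 3 SD of noise from non-fluorescent compounds; inactive = inhibition at or below 30%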). The settings on record: bead-bound GRK2, FAM-aptamer displacement, at 10 µM, stronger effect = higher value.
Chain of Beta-adrenergic receptor kinase 1 (Homo sapiens) (P25098 whole entry, looked up): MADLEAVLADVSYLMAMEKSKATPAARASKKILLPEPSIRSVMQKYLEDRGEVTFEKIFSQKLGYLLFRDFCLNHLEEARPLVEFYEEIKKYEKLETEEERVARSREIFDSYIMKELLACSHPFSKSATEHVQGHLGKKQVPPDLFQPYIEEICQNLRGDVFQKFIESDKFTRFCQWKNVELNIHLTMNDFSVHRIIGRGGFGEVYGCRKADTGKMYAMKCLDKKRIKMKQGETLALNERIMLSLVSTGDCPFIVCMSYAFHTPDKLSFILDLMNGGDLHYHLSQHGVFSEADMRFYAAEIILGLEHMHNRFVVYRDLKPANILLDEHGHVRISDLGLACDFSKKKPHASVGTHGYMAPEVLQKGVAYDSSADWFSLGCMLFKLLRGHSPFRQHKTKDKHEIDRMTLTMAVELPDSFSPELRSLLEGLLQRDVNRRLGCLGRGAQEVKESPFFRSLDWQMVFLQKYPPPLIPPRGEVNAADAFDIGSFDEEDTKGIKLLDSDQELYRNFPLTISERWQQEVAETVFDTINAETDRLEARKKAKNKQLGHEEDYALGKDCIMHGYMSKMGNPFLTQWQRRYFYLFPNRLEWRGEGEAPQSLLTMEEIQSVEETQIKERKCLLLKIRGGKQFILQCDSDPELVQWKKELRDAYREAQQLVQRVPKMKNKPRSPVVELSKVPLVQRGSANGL
Assay [5] has as its target AP-2 complex subunit beta (Homo sapiens) (UniProt P63010). The assay can be described thus: beta-arrestin/AP2 interaction blockers – biochemical, validation set, GST-AP2 beads, flow cytometry, pilot screen (AID 504541;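 active = inhibition above 54%, about 3 SD of non-fluorescent compounds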;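 also: AP2 carries R879A mutation and is captured from E. coli lysate; bead-bound FITC arrestin peptide fluorescence measuring arrestin peptide binding to AP2; 0% = DMSO wells and 100% = excess unlabeled arrestin peptide control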). The settings on record: FITC arrestin peptide, at 10 µM, stronger effect = higher value, AP2 beta2 appendage fragment, R879A mutant.
The nature of assay [6]: cytosolic pH regulators acting via V-ATPase – S. cerevisiae, pHLuorin, HTS validation (AID 504600).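 Also: plate controls were DMSO for no effect and reference compound for full effect.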 Particulars: V-ATPase proton transport, at 10 µM, stronger effect = higher value.
Assay [7] concerns anti-desmoglein-3 scFv antibody binding to human DSG3. The assay can be described thus: blockers of pathogenic pemphigus antibody–desmoglein-3 binding – biochemical, validation compound set, bead-based, flow cytometry, pilot screen (AID 588368;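 active = binding below the plate cutoff, the plate median minus 3 SD, with a reading above zero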;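 also: signal is the median channel fluorescence of bead-bound GFP antibody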). Particulars: Protein G beads, DSG3-Fc, scFv-GFP binding, at 10 µM, stronger effect = lower value.
The nature of assay [8]: Nile Red efflux blockade in pump-expressing yeast – validation compound set, multiplex, phenotypic, pilot screen (AID 588506;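 active = efflux inhibition above 0.42, the validation set average plus 4 SD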;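 also: Nile Red retained in cells so higher fluorescence means more efflux inhibition; 0 = negative control wells and 1 = enniatin B 25 µM full block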). Particulars: S. cerevisiae pump-expressing triplex, Nile Red efflux flow cytometry; at 10 µM; stronger effect = higher value; the pumps come from Candida albicans.
Assay [9] deals with ATP-binding cassette sub-family B member 6 (Homo sapiens) (UniProt Q9NP58). Briefly: blockers of ABCB6-driven porphyrin uptake – K562-ABCB6 cells, flow cytometry, validation set, pilot screen (AID 588550;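 active = inhibition above the screen-wide mean plus 3 SD, about 51%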;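 also: 0% = DMSO wells and 100% = benzethonium chloride 70 µM positive control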). Particulars: K562-ABCB6 porphyrin accumulation, 1 h, at 10 µM, stronger effect = higher value.
Chain of ATP-binding cassette sub-family B member 6 (Homo sapiens) (Q9NP58 whole entry, looked up): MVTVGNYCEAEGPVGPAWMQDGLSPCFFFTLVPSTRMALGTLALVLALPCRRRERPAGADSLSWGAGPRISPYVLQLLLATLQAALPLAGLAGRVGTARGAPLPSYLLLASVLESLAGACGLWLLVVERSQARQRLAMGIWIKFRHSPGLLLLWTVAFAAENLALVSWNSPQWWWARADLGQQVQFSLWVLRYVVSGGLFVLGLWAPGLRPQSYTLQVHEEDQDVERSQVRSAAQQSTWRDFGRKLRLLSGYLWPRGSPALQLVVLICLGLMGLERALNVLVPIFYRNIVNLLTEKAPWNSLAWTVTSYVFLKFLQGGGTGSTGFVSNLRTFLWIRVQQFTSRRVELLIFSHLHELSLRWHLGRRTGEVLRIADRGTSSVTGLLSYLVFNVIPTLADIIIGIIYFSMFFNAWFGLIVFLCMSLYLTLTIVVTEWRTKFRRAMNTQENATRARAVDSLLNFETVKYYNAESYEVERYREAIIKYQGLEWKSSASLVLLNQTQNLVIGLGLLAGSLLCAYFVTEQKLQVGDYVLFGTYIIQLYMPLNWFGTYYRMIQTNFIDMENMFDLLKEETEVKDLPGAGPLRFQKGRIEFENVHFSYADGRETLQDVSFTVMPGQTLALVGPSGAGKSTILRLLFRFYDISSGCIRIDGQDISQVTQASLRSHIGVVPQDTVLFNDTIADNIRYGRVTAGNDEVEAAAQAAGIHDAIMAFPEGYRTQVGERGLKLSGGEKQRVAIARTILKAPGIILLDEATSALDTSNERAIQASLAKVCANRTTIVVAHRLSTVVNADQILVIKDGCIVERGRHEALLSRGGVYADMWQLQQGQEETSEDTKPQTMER
A short description of assay [10]: AML differentiation inducers, ER-HoxA9 marrow cells – cell-based, GFP/MAC1 double positive, flow cytometry, validation set, primary screen (AID 588685;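 active = differentiation response of at least 50%, scaled between solvent and reference control, from cells with both markers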;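 also: compound exposure lasts four days before antibody staining and flow analysis; 0% = DMSO wells and 100% = 5 µM fulvestrant positive control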). Particulars: stronger effect = higher value, normalized: vehicle 0, fulvestrant 100.

We go through seven compounds from PubChem BioAssay.

SMILES strings stand for the structures. The source made the active and inactive calls. Rule as the data show it, unless noted: active = response above about 15%; inactive = the rest.

Chain of Integrin beta-1 (Homo sapiens) + Integrin alpha-4 (Homo sapiens) (P05556 whole entry, looked up): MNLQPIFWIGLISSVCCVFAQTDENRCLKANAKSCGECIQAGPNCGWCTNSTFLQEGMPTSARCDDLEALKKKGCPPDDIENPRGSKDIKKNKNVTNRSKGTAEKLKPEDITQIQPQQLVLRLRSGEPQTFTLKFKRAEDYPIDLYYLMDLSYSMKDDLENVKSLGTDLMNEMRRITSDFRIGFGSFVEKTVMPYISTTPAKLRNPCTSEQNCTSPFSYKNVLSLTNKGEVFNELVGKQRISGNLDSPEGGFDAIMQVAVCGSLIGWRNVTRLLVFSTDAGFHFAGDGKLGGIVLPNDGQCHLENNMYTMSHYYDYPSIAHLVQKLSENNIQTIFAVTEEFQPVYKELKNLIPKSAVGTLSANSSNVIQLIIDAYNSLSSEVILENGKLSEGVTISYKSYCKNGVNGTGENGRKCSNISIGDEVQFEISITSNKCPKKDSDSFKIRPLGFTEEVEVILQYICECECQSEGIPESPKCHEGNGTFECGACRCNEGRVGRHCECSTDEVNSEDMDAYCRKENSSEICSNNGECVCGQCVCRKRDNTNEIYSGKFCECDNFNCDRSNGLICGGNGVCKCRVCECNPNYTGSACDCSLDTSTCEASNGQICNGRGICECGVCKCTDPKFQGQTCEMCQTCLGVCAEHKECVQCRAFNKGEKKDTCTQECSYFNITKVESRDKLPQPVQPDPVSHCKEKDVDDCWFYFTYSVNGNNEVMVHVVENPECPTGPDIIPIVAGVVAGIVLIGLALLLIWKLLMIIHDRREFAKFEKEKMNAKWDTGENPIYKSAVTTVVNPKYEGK
Chain of Integrin beta-1 (Homo sapiens) + Integrin alpha-4 (Homo sapiens) (P13612 whole entry, looked up): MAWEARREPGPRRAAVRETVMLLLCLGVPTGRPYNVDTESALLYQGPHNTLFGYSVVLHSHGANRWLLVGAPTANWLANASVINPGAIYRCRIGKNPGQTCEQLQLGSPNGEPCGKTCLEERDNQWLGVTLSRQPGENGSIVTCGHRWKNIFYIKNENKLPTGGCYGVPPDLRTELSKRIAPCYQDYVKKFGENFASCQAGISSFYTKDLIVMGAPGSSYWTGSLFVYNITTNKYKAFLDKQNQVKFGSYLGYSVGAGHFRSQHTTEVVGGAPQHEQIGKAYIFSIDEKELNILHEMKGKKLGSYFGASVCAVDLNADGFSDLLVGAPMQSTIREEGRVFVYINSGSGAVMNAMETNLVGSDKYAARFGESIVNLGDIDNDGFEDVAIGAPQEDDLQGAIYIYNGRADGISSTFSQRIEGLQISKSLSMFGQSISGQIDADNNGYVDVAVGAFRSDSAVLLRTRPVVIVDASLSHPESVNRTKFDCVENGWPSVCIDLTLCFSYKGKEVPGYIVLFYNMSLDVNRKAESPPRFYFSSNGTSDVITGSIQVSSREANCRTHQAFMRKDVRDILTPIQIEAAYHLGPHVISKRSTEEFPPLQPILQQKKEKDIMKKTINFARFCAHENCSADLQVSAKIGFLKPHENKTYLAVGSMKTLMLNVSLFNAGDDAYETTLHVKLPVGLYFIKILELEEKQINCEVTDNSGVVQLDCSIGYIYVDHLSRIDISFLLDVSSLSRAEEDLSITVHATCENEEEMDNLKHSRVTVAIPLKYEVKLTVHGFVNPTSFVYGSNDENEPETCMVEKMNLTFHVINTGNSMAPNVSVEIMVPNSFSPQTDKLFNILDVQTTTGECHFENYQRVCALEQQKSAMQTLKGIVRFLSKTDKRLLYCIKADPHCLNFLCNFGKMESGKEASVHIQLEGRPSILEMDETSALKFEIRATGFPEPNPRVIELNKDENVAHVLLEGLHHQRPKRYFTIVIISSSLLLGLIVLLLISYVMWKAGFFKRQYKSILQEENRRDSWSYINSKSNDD
Chain of AP-2 complex subunit beta (Homo sapiens) (P63010 whole entry, looked up, the tested form may be a part, one chain of several): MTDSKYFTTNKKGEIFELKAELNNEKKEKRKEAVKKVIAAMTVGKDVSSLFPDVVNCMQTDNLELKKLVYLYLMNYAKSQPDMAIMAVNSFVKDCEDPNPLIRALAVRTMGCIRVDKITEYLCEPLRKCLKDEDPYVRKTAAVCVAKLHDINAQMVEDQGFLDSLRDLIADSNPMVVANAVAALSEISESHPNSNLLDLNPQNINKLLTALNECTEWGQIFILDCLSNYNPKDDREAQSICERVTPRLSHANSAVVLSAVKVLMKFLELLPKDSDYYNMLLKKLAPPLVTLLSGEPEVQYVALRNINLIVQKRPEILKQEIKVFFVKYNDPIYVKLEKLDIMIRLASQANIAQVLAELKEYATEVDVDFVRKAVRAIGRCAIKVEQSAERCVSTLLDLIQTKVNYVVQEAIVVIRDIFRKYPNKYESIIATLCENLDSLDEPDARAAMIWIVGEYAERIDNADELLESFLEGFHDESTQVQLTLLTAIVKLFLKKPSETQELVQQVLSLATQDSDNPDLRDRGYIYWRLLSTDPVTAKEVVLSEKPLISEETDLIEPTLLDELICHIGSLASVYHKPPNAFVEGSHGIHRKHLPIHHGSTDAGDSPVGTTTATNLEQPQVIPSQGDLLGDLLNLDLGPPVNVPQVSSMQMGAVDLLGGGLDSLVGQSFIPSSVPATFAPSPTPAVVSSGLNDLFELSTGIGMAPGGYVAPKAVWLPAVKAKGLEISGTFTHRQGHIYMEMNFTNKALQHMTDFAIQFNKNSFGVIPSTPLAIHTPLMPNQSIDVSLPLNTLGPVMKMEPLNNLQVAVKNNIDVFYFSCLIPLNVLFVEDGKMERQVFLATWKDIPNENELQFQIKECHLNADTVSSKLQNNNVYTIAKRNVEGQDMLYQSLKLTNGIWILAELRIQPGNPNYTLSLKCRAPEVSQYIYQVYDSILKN

As usually defined, the inhibition is the change of the read-out against control, counted positive when it falls. `CCNC(=O)c1sc2cc(C)ccc2c1Cl` yielded a double positive events in assay [1] of 60.2%. Further, the vesicle binding response in assay [1] is 294% (inactive). Also, the inhibition in [2] was -10.5% (inactive); in [5], -9.7% (inactive); in [9], 5% (inactive). The superoxide response (% of plate) in assay [3] is 86.4% (inactive). The aptamer binding inhibition in assay [4] is -2% (inactive). The response in assay [6] is 0.2% (inactive). Also, the binding (% of control) in [7] was 99.5% (inactive). Besides, the efflux inhibition (fraction of control) in assay [8] is -0.16 (inactive). The differentiation response in assay [10] is 1.41% (inactive).
On to `O=C(O)C[C@@H](O)C(=O)O`, for which, in assay [1], the double positive events is 56.6%. The vesicle binding response in assay [1] is 193% (inactive). In addition, the inhibition in [2] was 0.69% (inactive); in [5], -10.9% (inactive); in assay [9] it was 4% (inactive). The superoxide response (% of plate) in assay [3] is 104% (inactive). The aptamer binding inhibition in [4] was 2% (inactive). Besides, the response in [6] is -4.82% (inactive). Moreover, the binding (% of control) in assay [7] was 102% (inactive). Also, in assay [8], the efflux inhibition (fraction of control) is -0.2 (inactive). For the same compound, the differentiation response in assay [10] was 6.26% (inactive).
On to `Oc1ccc(/C=C/c2cc(O)cc(O)c2)cc1`, for which, in [1], the double positive events is 52.4%. Besides, in [1], the vesicle binding response was 225% (inactive). Further, the inhibition in [2] was -6.77% (inactive); in assay [5], 7.43% (inactive); in assay [9], 6% (inactive). Further, the superoxide response (% of plate) in assay [3] is 96.3% (inactive). Moreover, the aptamer binding inhibition in assay [4] is 2% (inactive). In addition, the response in assay [6] was -1.9% (inactive). For the same compound, the binding (% of control) in [7] was 97.2% (inactive). Further, the efflux inhibition (fraction of control) in [8] was -0.43 (inactive). Also, the differentiation response in assay [10] is -16.4% (inactive).
With `CNC[C@H](O)c1cccc(O)c1`, the double positive events in assay [1] worked out at 61.2%. The vesicle binding response in [1] is 124% (inactive). Moreover, the inhibition in assay [2] was -10.5% (inactive); in assay [5], -4.38% (inactive); in [9] it was -8% (inactive). Moreover, the superoxide response (% of plate) in assay [3] is 96.3% (inactive). In addition, the aptamer binding inhibition in [4] was 0% (inactive). The response in [6] was 3.91% (inactive). In assay [7], the binding (% of control) is 102% (inactive). In assay [8], the efflux inhibition (fraction of control) is 0.875 (active). Further, the differentiation response in [10] is 7.13% (inactive).
Take `CN(C)CCN(Cc1cccs1)c1ccccn1`: the double positive events in assay [1] is 52.7%. Besides, the vesicle binding response in assay [1] was 165% (inactive). Moreover, the values for the inhibition in assay [2], in assay [5] and in [9] were 13.8% (inactive), -17.1% (inactive) and 8% (inactive), respectively. The superoxide response (% of plate) in assay [3] is 113% (inactive). In addition, in assay [4], the aptamer binding inhibition was 2% (inactive). Further, the response in assay [6] was 8.75% (inactive). In assay [7], the binding (% of control) is 101% (inactive). In addition, in assay [8], the efflux inhibition (fraction of control) is 0.18 (inactive). Also, in assay [10], the differentiation response was -21.2% (inactive).
As for `COc1ccc(-c2c(C)c3ccc(OCC(C)=O)cc3oc2=O)cc1`, in assay [1], the double positive events turned out to be 46.6%. Besides, the vesicle binding response in [1] is 128% (inactive). Also, the values for the inhibition in assay [2], in assay [5] and in assay [9] were 3.49% (inactive), -9.08% (inactive) and 9% (inactive), respectively. Also, the superoxide response (% of plate) in assay [3] was 113% (inactive). Besides, the aptamer binding inhibition in assay [4] was 6% (inactive). In assay [6], the response is -2.13% (inactive). Further, in assay [7], the binding (% of control) was 103% (inactive). The efflux inhibition (fraction of control) in [8] is -0.05 (inactive). The differentiation response in assay [10] is 3.03% (inactive).
In assay [1], `C[C@@H]1C[C@H]2[C@@H]3C[C@H](F)C4=CC(=O)C=C[C@]4(C)[C@@]3(F)[C@@H](O)C[C@]2(C)[C@@]1(O)C(=O)CO` gave a double positive events of 55%. Also, the vesicle binding response in assay [1] is 206% (inactive). Moreover, the inhibition is 2.56% (inactive) in [2], -9.58% (inactive) in assay [5] and 9% (inactive) in [9]. In assay [3], the superoxide response (% of plate) was 92.5% (inactive). The aptamer binding inhibition in [4] is 2% (inactive). Moreover, the response in assay [6] is 10.1% (inactive). Besides, in [7], the binding (% of control) is 103% (inactive). Moreover, in assay [8], the efflux inhibition (fraction of control) was -0.09 (inactive). Moreover, the differentiation response in assay [10] is -1.82% (inactive).
